An excerpt weighted towards active compounds, which were near 1.9% of everything screened.
PABP FP inh – PABP-poly(A) binding inhibition; P11940; PABP-poly(A) RNA binding, fluorescence polarization; inhibition, % at 35 µM; 290,000 tested, 1% active; AID 2014;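 note: calls also rest on retests at 20 µM and on dose response follow-up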
eIF4H FP inh – inhibitors of RNA binding by human eIF4H. 290,000 tested, 0.94% active. Q15056. AID 2012. inhibition, % at 35 µM. eIF4H fluorescence polarization binding assay;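 note: calls also rest on retests at 20 µM and on dose response follow-up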
GRK2 inh – inhibitors of human GRK2 displacing RNA aptamer. bead flow cytometry, FAM-aptamer displacement from GRK2. P25098. inhibition of aptamer binding, % at 10 µM. 330,000 tested, 0.59% active;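 active = inhibition of aptamer binding above 40%, roughly 3 SD of noise, on plates passing a quality check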;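 note: median bead fluorescence of bound FAM aptamer so fluorescent compounds give negative values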
Target sequence (P25098 whole entry, looked up): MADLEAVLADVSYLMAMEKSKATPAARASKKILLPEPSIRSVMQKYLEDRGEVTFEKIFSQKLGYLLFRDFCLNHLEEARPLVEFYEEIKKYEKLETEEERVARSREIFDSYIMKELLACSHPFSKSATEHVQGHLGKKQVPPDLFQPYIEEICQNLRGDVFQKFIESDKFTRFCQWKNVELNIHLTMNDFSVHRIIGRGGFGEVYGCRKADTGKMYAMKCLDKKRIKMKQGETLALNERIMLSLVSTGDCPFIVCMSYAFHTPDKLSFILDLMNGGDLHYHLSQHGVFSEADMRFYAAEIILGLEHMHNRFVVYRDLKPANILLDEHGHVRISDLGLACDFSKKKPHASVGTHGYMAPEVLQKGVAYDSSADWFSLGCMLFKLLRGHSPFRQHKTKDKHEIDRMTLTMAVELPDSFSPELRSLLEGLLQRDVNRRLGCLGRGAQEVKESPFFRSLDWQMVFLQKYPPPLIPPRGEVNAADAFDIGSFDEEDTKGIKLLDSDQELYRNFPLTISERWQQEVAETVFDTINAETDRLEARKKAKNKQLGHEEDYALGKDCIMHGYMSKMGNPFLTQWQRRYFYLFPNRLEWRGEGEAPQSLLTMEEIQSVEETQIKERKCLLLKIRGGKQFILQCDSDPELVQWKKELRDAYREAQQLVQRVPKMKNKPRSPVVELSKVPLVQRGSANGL
PERK inhibitor – human PERK inhibition, primary cell-based screen. 220,000 tested, 0.17% active. inhibition, % at 5.6 µM. Q9NZJ5. AID 1416. CHO PERK-DD fusion, SEAP luminescence translation reporter;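 active = inhibition above the mean inhibition of all tested compounds plus 3 SD, set separately per screening campaign, cut at about 2.9% in these data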;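 note: PERK kinase domain activated by AP20187 dimerizer at 100 nM; 0% = DMSO with dimerizer and 100% = rapamycin at 8.4 µM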
MLLE-PAM2 inh – inhibitors of microRNA-mediated deadenylation, human PABP1 MLLE binding; AID 588489; 360,000 tested, 0.36% active; GST-MLLE / FITC-PAM2 fluorescence polarization; P11940; inhibition, % at 20 µM; in the data active = inhibition above about 35%, passing the limit was not always enough;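 note: plate controls were DMSO wells with GST-MLLE for no effect and wells lacking GST-MLLE protein for full effect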
GRK2 inh confirm – confirmation of human GRK2 inhibitors displacing RNA aptamer | shares compounds with GRK2 inh | bead-bound GRK2, FAM-aptamer displacement, flow cytometry | aptamer displacement, % at 10 µM | 2,000 tested, 4% active;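 active = aptamer displacement above 40%, near three times the noise of non-fluorescent compounds, on plates passing quality checks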;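 note: negative values mostly reflect intrinsic compound fluorescence rather than true enhancement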
Aptamer quench 1 – quenches fluorescent RNA aptamer, GRK2 hit artifact; shares compounds with GRK2 inh; Fluorescent RNA aptamer beads, quenching, flow cytometry; stronger effect = higher value; fluorescence change (kMESF span), kMESF (no concentration beside the values); 110 tested, under 10 active; AID 504521;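 active = compounds whose bead fluorescence drops by more than 37 kMESF across the dose range, marking them as dye quenchers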
FAM quench CP1 – counter-screen for GRK2 aptamer inhibitors: fluorescent aptamer quenchers; Carboxyfluorescein RNA aptamer on beads, flow cytometry quenching; stronger effect = lower value; fluorescence response (% of DMSO), % at 10 µM; 2,000 tested, under 10 active; shares compounds with GRK2 inh;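 active = compounds that quench the bead-bound fluorescent RNA probe, cutting fluorescence to under half of the solvent control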;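 note: counterscreen run without GRK2 so only probe quenching by compound is measured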
GRK2 confirm 2 – confirmation of human GRK2 inhibitors binding RNA aptamer site; shares compounds with GRK2 inh; bead-bound GRK2, FAM-aptamer displacement, flow cytometry; inhibition of aptamer binding, % at 10 µM; 360 tested, under 10 active;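 active = inhibition of aptamer binding above 40%, about triple the noise seen with nonglowing compounds, on plates passing quality control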;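 note: negative values mostly come from compounds that fluoresce themselves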
FAM quench SP – aptamer fluorescence quenching in GRK2 counter-screen | AID 588494 | shares compounds with GRK2 inh | carboxyfluorescein RNA aptamer beads, flow cytometry quenching; stronger effect = lower value | 360 tested, under 10 active | fluorescence response vs DMSO, % at 10 µM;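 active = response vs DMSO under 50%, meaning signal dropped by over half, treated as fluorescence quencher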;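 note: labelled aptamer on streptavidin beads without GRK2 as a quench counter-screen; 100% = bead fluorescence of DMSO wells and lower means quenching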
Numbers without * were called inactive; ? = inconclusive; . = not tested or not shown. Unless noted, the rule behind the calls is not given here.

SMILES	PABP FP inh	eIF4H FP inh	GRK2 inh	PERK inhibitor	MLLE-PAM2 inh	GRK2 inh confirm	FAM quench CP1	others
Nc1nc(F)cc(N2CCCCCC2)n1	?	4	2	0	11	.	.
CCCCCc1cccnc1	2	1	64*	3	3	-1	96
CC12CCC(=O)N1c1c(sc3nc(N4CCOCC4)c4c(c13)CCCC4)C(=O)N2 (stereo not drawn)	0	-5	45*	0	15	22	80
N/C(=N\OC(=O)/C=C/c1ccccc1Cl)c1cccnc1	1	-6	75*	0	-10	-22	98
Cc1cc(=O)[nH]c(SCC(=O)Nc2ccc(N3CCCCC3)cc2)n1	.	.	1	.	17	.	.
CN(C(=O)c1cccc(C#N)c1)c1nnc(-c2ccncc2)s1	0	-12	.	-1	-1	0	107
NC(=O)COC(=O)CCCSc1nc2ccccc2s1	-18	-4	51*	0	-15	1	97
COc1ccc2[nH]c(C(=O)N3CCC(n4nccc4NC(=O)C4CC4)CC3)c(C)c2c1	-4	1	0	.	1	.	.
Cc1c(NS(=O)(=O)c2cccc(C(=O)NCc3ccccc3Cl)c2)c(=O)n(-c2ccccc2)n1C	.	.	.	.	14	1	100
CC(NC(=O)COC(=O)Cc1ccc(-c2ccccc2)cc1)c1ccccc1 (stereo not drawn)	-4	0	0	1	-4	1	22*
C#CCOCCOCCOCCNc1nc(N2CCN(C(=O)[C@H](CCCCN)n3cc(C(N)CO)nn3)CC2)nc(N2CCN(C(=O)[C@H](CCC(=O)O)n3cc(C(N)[C@H](C)CC)nn3)CC2)n1 (stereo partly drawn)	27	38	3	2	.	.	.
Cc1ccc(S(=O)(=O)NC(CC(=O)O)c2cccs2)cc1 (stereo not drawn)	8	6	1	.	-5	.	.
O=c1[nH]c(CN2CCN(c3ccccc3)CC2)nc2ccccc12	0	5	0	0	8	.	.	GRK2 confirm 2=10;FAM quench SP=101
CCOCCCN(C(=O)CNC(=O)c1ccco1)C(C(=O)NC1CCCC1)c1ccccc1C (stereo not drawn)	4	-10	56*	-1	-7	1	104
C=CCn1c(N)cc(=O)nc1SCC(=O)N1CCN(c2ccc(F)cc2)CC1	-3	-5	56*	1	10	-5	104
CSc1ccc(/C=C2/C(=N)N3N=C(CC(=O)N4CCCC4)SC3=NC2=O)cc1	0	-17	0	.	8	.	.
Nc1nc(-c2ccccc2)c(CCCNc2ccccc2)c(=O)[nH]1	.	.	.	.	4	.	.
O=C(O)CC1NC(=S)N(c2ccccc2)C1=O (stereo not drawn)	-4	-13	70*	1	-5	-1	103
CCCCCC(=O)N1CC2(CC(c3cccc(NC(=O)COc4ccc(Cl)cc4)c3)=NO2)C[C@@H]1C(N)=O (stereo partly drawn)	2	-4	4	.	-6	.	.	GRK2 confirm 2=-21;FAM quench SP=101
O=C(/C=C/c1ccc(Br)o1)OCc1nc2ccsc2c(=O)[nH]1	.	.	88*	.	-1	16	99
Cc1ccc(S(=O)(=O)NC(N)=NCCc2ccc(Cl)cc2)cc1C	10	-7	0	1	6	.	.
CC(C)N1C(=O)c2ccccc2C1C(=O)NCCc1ccccc1 (stereo not drawn)	-8	-4	11	.	-4	1	95
CCn1cc(CNC(=O)C2C3CCC(C3)C2C(=O)O)cn1 (stereo not drawn)	8	4	40	0	-8	3	102
O=P(c1ccccc1)(c1ccccc1)c1cc(S(=O)(=O)O)ccc1O	30*	78*	74*	.	-9	52*	98	Aptamer quench 1=1.5
O=C(O)CC(CC(=O)Nc1nncs1)c1ccccc1 (stereo not drawn)	11	4	49*	1	-11	0	100
SMILES	PABP FP inh	eIF4H FP inh	GRK2 inh	PERK inhibitor	MLLE-PAM2 inh	GRK2 inh confirm	FAM quench CP1	others
O=C(Oc1ccc(Cl)c2ccccc12)N1CCCCC1	16	-3	99*	1	-1	1	102
O=C(CCS(=O)(=O)c1ccccc1)Nc1nncs1	18	74	54*	.	-6	6	101
COC(=O)c1cc(-c2ccc(Br)cc2)n[nH]1	-3	0	54*	0	-8	3	96
Cc1cc(C(=O)CSc2nnc(N)s2)c(C)n1C1CC1	.	.	0	.	18	.	.
NC(=O)c1sc2nc3c(c(-c4ccco4)c2c1N)CCCC3	12	10	4	1	18	.	.
CCSc1ccccc1C(=O)NCCCn1ccnc1	20	8	0	0	15	.	.
Cc1sc2nc(SCC(=O)NCc3ccco3)[nH]c(=O)c2c1C	7	-3	1	2	-3	.	.	GRK2 confirm 2=-13;FAM quench SP=102
CCOc1ccc(S(=O)(=O)n2cc(-c3ccccc3)c(N)n2)cc1	11	2	0	0	-1	.	.
NS(=O)(=O)c1ccc(NC(=S)N2CCN(c3cccc(Cl)c3)CC2)cc1	13	8	0	0	-68	.	.
CCN(CC(=O)Nc1c(F)cccc1F)C(=O)c1cc2ccccc2oc1=O	.	.	100*	.	-7	1	103
COc1ccc(OC)c(NC(=O)CSc2nc3c(c(=O)n(C)c(=O)n3C)n2C)c1	1	-6	74*	-1	23	-3	93
Nc1nc(O)c(N=Nc2ccc(S(N)(=O)=O)cc2)c(=O)[nH]1	2	-4	44*	.	.	4	98
CCOCc1nc2nc(Cl)c(Cl)nc2[nH]1	.	.	.	.	-7	.	.
Cc1noc(C)c1NC(=O)N(C)C[C@@H]1Oc2ncc(Br)cc2C(=O)N([C@@H](C)CO)C[C@H]1C	.	.	.	.	6	.	.
CCN(CC(=O)NC1CCS(=O)(=O)C1)C(=O)/C=C/c1cccs1 (stereo not drawn)	-4	4	0	0	-2	.	.
O=C(CSc1nnc(COc2ccc(Cl)cc2)o1)NC1CC2CCC1C2 (stereo not drawn)	-12	-4	0	.	-3	.	.
CCCc1cc(=O)[nH]c(SCc2ccc(F)cc2)n1	6	-2	2	1	-4	.	.
